Reference: PubChem BioAssay (NCI)
This is part of a sample that, as a whole, favours compounds with a hit. Of some 83,000 tested, about 20% had one in any assay.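 For each line, cells grew in 96-well plates with the test compound present at a single concentration for 48 hours.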 The source made the active and inactive calls. How the source made its calls: active means growth percent below 10; inactive means the rest.

Tested on: MDA-MB-231 breast
Assay: NCI-60 one-dose screen, 48 h (100 = growth as untreated, 0 = no growth, -100 = all killed)
Settings: 10 µM unless noted

SMILES	growth
CC1=N/C(=C\c2cccc(Br)c2)C(=O)O1	105% (inactive)
O=C1C=CC(=O)c2c1nc1n2CCCC1	89.9% (inactive)
Cc1ccc2c(NCCCN(C)C)c3c(C)nn(C)c3nc2c1	47.6% (inactive)
COC(=O)[C@H](C(C)C)n1c(=O)c2cc(OC)c(OC)cc2c2cnc3[nH]ccc3c21	48% (inactive)
NCCN1CCN(c2nccc(-c3ccc4ccccc4c3)n2)CC1	23.8% (inactive)
Oc1cccc(Nc2nccc(-c3ccc4ccccc4c3)n2)c1	37.2% (inactive)
CN1CCN(c2ccc3nc(-c4ccc5nc(-c6ccc(OCCC(C)(C)C)cc6)[nH]c5c4)[nH]c3c2)CC1	-33.3% (active)
CCOC(=O)C(CC)n1c(=O)c2cc(OC)c(OC)cc2c2cnc3[nH]ccc3c21 (configuration not stated)	70.5% (inactive)
O=C(Cn1cc(CN2C(=O)c3ccccc3S2(=O)=O)nn1)Nc1ccc([N+](=O)[O-])cc1Cl	90% (inactive)
COc1ccc2[nH]c(=O)c(/C=C/C(=O)c3ccc(Nc4nccc(-c5ccc6ccccc6c5)n4)cc3)cc2c1	96.2% (inactive)
Cn1cc(-c2ccc(-c3cn(C)c4ncccc34)[nH]2)c2cccnc21	63.8% (inactive)
Nc1ccc(Nc2nccc(-c3ccc4ccccc4c3)n2)cc1	46.8% (inactive)
CCN1CCN(Cc2ccc(NC(=O)Nc3nc4ccc(Oc5ccnc(C(=O)NC)c5)cc4s3)cc2C(F)(F)F)CC1	-78.4% (active)
COCCOc1ccc(-c2nc3ccc(-c4nc5ccc(N6CCN(C)CC6)cc5[nH]4)cc3[nH]2)cc1	8.21% (active)
CCOC(=O)C(=Cc1ccccc1F)C(=O)OCC	93.3% (inactive)
O=C(CO[N+](=O)[O-])Nc1ccc(C(=O)/C=C/c2ccc(Cl)cc2)cc1	55% (inactive)
COc1ccc(-c2cc(-c3cccnc3)nc3sc4c(=O)n(-c5ccc(C)cc5)nnc4c23)cc1OC	79.6% (inactive)
CN(C)CC(=O)Nc1ccc(Cn2nnc3c2C(=O)c2nnn(Cc4ccc(NC(=O)CN(C)C)cc4)c2C3=O)cc1	-14.2% (active)
COc1ccc2nc3cc(Cl)ccc3c(N3CCN(c4ccnc(N5CCOCC5)n4)CC3)c2c1	45.1% (inactive)
Oc1ccc(Nc2nccc(-c3ccc4ccccc4c3)n2)cc1	30.5% (inactive)

SMILES	growth
CC[C@H](Nc1nc(N)nc(C)c1C#N)c1nc2cccc(NCc3ccc(C(=O)NO)cc3)c2c(=O)n1-c1ccccc1	7.58% (active)
CC[C@H](Nc1cc(C)nc(N)n1)c1nc2cccc(NCc3ccc(C(=O)NO)cc3)c2c(=O)n1-c1ccccc1	0.273% (active)
CN(C)CCOc1ccc(-c2nc3ccc(-c4nc5ccc(N6CCN(C)CC6)cc5[nH]4)cc3[nH]2)cc1	73.4% (inactive)
O=C1C(Cl)=C(Cl)C(=O)c2c1nc1n2CCCC1	96.2% (inactive)
COc1ccc(-c2cn3c(-c4ccc(OC)cc4)cnc3c(Oc3ccc4c(C)cc(=O)oc4c3)n2)cc1	6.29% (active)
COc1cc2cc(COc3nccc(-c4ccc(Cl)cc4)n3)c(=O)[nH]c2cc1OC	55.1% (inactive)
CC(C)CC(CC1=CCC2CC1C2(C)C)C1=C(O)C(C)(C)C(=O)C(C)(C)C1=O (configuration not stated)	-6.26% (active)
CN(C)C(=O)c1cc2cnc(Nc3ccc(-c4csc5c(=O)cc(N6CCNCC6)oc45)cc3)nc2n1C1CCCC1	9.91% (active)
Nc1nc(-c2ccc(F)cc2)cc(-c2cnn(-c3ccccc3)n2)n1	102% (inactive)
O=C(CCN1CCOCC1)Nc1ccc(Cn2nnc3c2C(=O)c2nnn(Cc4ccc(NC(=O)CCN5CCOCC5)cc4)c2C3=O)cc1	-4.23% (active)
CC1(C)CC(=O)C(c2c(-c3ccccc3)[nH]c3[nH]c(=S)[nH]c(=O)c23)=C(O)C1	101% (inactive)
O=C(CNC1C2CC3CC(C2)CC1C3)Sc1nnc2sc3ccccc3n12 (configuration not stated)	81.5% (inactive)
COc1c2ccccc2c(OC)c2[nH]c(=O)ccc12	69.4% (inactive)
CC(=O)/C(=C/c1cccc(Cl)c1)C(=O)c1ccccc1	84.8% (inactive)
CN1C2CCC1/C(=C\c1ccc(Cl)cc1)C1=C2[C@@H](c2ccc(Cl)cc2)C(C#N)=C(N)O1 (some centres not stated)	104% (inactive)
O=C(/C=C/c1cccc(Br)c1)c1ccccc1	92.7% (inactive)
CN1CCN(Cc2ccc(NC(=O)c3[nH]ncc3Nc3ncnc4sccc34)cc2)CC1	-4.43% (active)
CSc1nc(NCCCNc2ccnc3cc(Cl)ccc23)cc(-c2ccccc2)n1	45.4% (inactive)
C[C@@H]1CC[C@@H]2[C@@H]1[C@H](OC(=O)/C=C/c1ccccc1)[C@]1(c3ccccc3)C[C@@H](OC(=O)CO)[C@@]2(C)O1	97.2% (inactive)

Tested on: RXF 393 renal
Assay: as above
Settings: 10 µM unless noted

SMILES	growth
CC1=N/C(=C\c2cccc(Br)c2)C(=O)O1	112% (inactive)
O=C1C=CC(=O)c2c1nc1n2CCCC1	96.5% (inactive)
COC(=O)[C@H](C(C)C)n1c(=O)c2cc(OC)c(OC)cc2c2cnc3[nH]ccc3c21	-0.674% (active)
NCCN1CCN(c2nccc(-c3ccc4ccccc4c3)n2)CC1	43.1% (inactive)
Oc1cccc(Nc2nccc(-c3ccc4ccccc4c3)n2)c1	37.8% (inactive)
CN1CCN(c2ccc3nc(-c4ccc5nc(-c6ccc(OCCC(C)(C)C)cc6)[nH]c5c4)[nH]c3c2)CC1	-72.1% (active)
CCOC(=O)C(CC)n1c(=O)c2cc(OC)c(OC)cc2c2cnc3[nH]ccc3c21 (configuration not stated)	34.5% (inactive)
O=C(Cn1cc(CN2C(=O)c3ccccc3S2(=O)=O)nn1)Nc1ccc([N+](=O)[O-])cc1Cl	110% (inactive)
COc1ccc2[nH]c(=O)c(/C=C/C(=O)c3ccc(Nc4nccc(-c5ccc6ccccc6c5)n4)cc3)cc2c1	102% (inactive)
Cn1cc(-c2ccc(-c3cn(C)c4ncccc34)[nH]2)c2cccnc21	10.6% (inactive)
Nc1ccc(Nc2nccc(-c3ccc4ccccc4c3)n2)cc1	50.3% (inactive)
CCN1CCN(Cc2ccc(NC(=O)Nc3nc4ccc(Oc5ccnc(C(=O)NC)c5)cc4s3)cc2C(F)(F)F)CC1	-88.4% (active)
COCCOc1ccc(-c2nc3ccc(-c4nc5ccc(N6CCN(C)CC6)cc5[nH]4)cc3[nH]2)cc1	-62.8% (active)
CCOC(=O)C(=Cc1ccccc1F)C(=O)OCC	102% (inactive)
O=C(CO[N+](=O)[O-])Nc1ccc(C(=O)/C=C/c2ccc(Cl)cc2)cc1	72.5% (inactive)
COc1ccc(-c2cc(-c3cccnc3)nc3sc4c(=O)n(-c5ccc(C)cc5)nnc4c23)cc1OC	101% (inactive)
CN(C)CC(=O)Nc1ccc(Cn2nnc3c2C(=O)c2nnn(Cc4ccc(NC(=O)CN(C)C)cc4)c2C3=O)cc1	-77.4% (active)
COc1ccc2nc3cc(Cl)ccc3c(N3CCN(c4ccnc(N5CCOCC5)n4)CC3)c2c1	8.55% (active)
Oc1ccc(Nc2nccc(-c3ccc4ccccc4c3)n2)cc1	60.3% (inactive)

SMILES	growth
CC[C@H](Nc1nc(N)nc(C)c1C#N)c1nc2cccc(NCc3ccc(C(=O)NO)cc3)c2c(=O)n1-c1ccccc1	-21.7% (active)
CC[C@H](Nc1cc(C)nc(N)n1)c1nc2cccc(NCc3ccc(C(=O)NO)cc3)c2c(=O)n1-c1ccccc1	-6% (active)
CN(C)CCOc1ccc(-c2nc3ccc(-c4nc5ccc(N6CCN(C)CC6)cc5[nH]4)cc3[nH]2)cc1	48.3% (inactive)
O=C1C(Cl)=C(Cl)C(=O)c2c1nc1n2CCCC1	99.5% (inactive)
COc1ccc(-c2cn3c(-c4ccc(OC)cc4)cnc3c(Oc3ccc4c(C)cc(=O)oc4c3)n2)cc1	-20.8% (active)
COc1cc2cc(COc3nccc(-c4ccc(Cl)cc4)n3)c(=O)[nH]c2cc1OC	61.9% (inactive)
CC(C)CC(CC1=CCC2CC1C2(C)C)C1=C(O)C(C)(C)C(=O)C(C)(C)C1=O (configuration not stated)	7.5% (active)
CN(C)C(=O)c1cc2cnc(Nc3ccc(-c4csc5c(=O)cc(N6CCNCC6)oc45)cc3)nc2n1C1CCCC1	-78.6% (active)
Nc1nc(-c2ccc(F)cc2)cc(-c2cnn(-c3ccccc3)n2)n1	97.4% (inactive)
O=C(CCN1CCOCC1)Nc1ccc(Cn2nnc3c2C(=O)c2nnn(Cc4ccc(NC(=O)CCN5CCOCC5)cc4)c2C3=O)cc1	65.5% (inactive)
CC1(C)CC(=O)C(c2c(-c3ccccc3)[nH]c3[nH]c(=S)[nH]c(=O)c23)=C(O)C1	115% (inactive)
O=C(CNC1C2CC3CC(C2)CC1C3)Sc1nnc2sc3ccccc3n12 (configuration not stated)	114% (inactive)
COc1c2ccccc2c(OC)c2[nH]c(=O)ccc12	91.3% (inactive)
CC(=O)/C(=C/c1cccc(Cl)c1)C(=O)c1ccccc1	93.1% (inactive)
CN1C2CCC1/C(=C\c1ccc(Cl)cc1)C1=C2[C@@H](c2ccc(Cl)cc2)C(C#N)=C(N)O1 (some centres not stated)	68.8% (inactive)
O=C(/C=C/c1cccc(Br)c1)c1ccccc1	89.9% (inactive)
CN1CCN(Cc2ccc(NC(=O)c3[nH]ncc3Nc3ncnc4sccc34)cc2)CC1	-51.1% (active)
CSc1nc(NCCCNc2ccnc3cc(Cl)ccc23)cc(-c2ccccc2)n1	60.9% (inactive)
C[C@@H]1CC[C@@H]2[C@@H]1[C@H](OC(=O)/C=C/c1ccccc1)[C@]1(c3ccccc3)C[C@@H](OC(=O)CO)[C@@]2(C)O1	60.6% (inactive)
